Results taken from PubChem BioAssay AID1159580 (chemical genetic matrix, 2015).
“And” between values parts separate entries of the source, which are not always exact repeats. Equal entries are not always repeated. Screen size: about 5,500 compounds; about 2,000 (36%) were called active. About 18% were inconclusive and are not listed. Cut-off read from the data, not from the text of the source: active = normalized growth mostly below about 0.91 (no sharp cut-off); inconclusive = no clear call, values can overlap the other calls; inactive = mostly above about 0.92. The list shows a part of the results.

Test: chemical genetic growth profiling, strain panel (AID 1159580);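 note: tested at 20 µM; growth read once vehicle control cultures reached saturation at 30 °C; 1 = growth at the plate median or of vehicle wells; lower values mean less growth of the strain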
Conditions: S. cerevisiae deletion strains, growth OD

Measured: normalized growth

N#C/C(=C\c1ccc(O)cc1)C(=O)O
inactive: locus YAL013W, strain DEP1, stronger effect = lower value 0.988 | locus YAL021C, strain ccr4, stronger effect = lower value 0.979 | locus YAL026C, strain drs2, stronger effect = lower value 1 | locus YAL030W, strain snc1, stronger effect = lower value 1.01 | locus YBL061C, strain skt5, stronger effect = lower value 1.01 | locus YBR009C, strain hhf1, stronger effect = lower value 1.02 | locus YBR021W, strain FUR4, stronger effect = lower value 1.02 | locus YBR023C, strain chs3, stronger effect = lower value 1 | locus YBR171W, strain sec66, stronger effect = lower value 0.991 | locus YBR229C, strain ROT2, stronger effect = lower value 0.956 | locus YBR231C, strain swc5, stronger effect = lower value 1.01 | locus YBR279W, strain paf1, stronger effect = lower value 1 | locus YCL011C, strain gbp2, stronger effect = lower value 0.987 | locus YCL016C, strain dcc1, stronger effect = lower value 1.01 | locus YCL029C, strain bik1, stronger effect = lower value 0.997 | locus YCL061C, strain MRC1, stronger effect = lower value 0.993 | locus YCL069W, strain vba3, stronger effect = lower value 0.996 | locus YCR088W, strain abp1, stronger effect = lower value 0.987 | locus YDL005C, strain med2, stronger effect = lower value 0.997 | locus YDL035C, strain GPR1, stronger effect = lower value 0.994 | locus YDL040C, strain nat1, stronger effect = lower value 1 | locus YDL074C, strain BRE1, stronger effect = lower value 0.966 | locus YDL101C, strain DUN1, stronger effect = lower value 0.951 | locus YDL134C, strain PPH21, stronger effect = lower value 0.987 | locus YDL185W, strain tfp1, stronger effect = lower value 0.976 | locus YDL192W, strain arf1, stronger effect = lower value 0.993 | locus YDR001C, strain nth1, stronger effect = lower value 0.996 | locus YDR069C, strain doa4, stronger effect = lower value 1 | locus YDR101C, strain arx1, stronger effect = lower value 1.01 | locus YDR137W, strain rgp1, stronger effect = lower value 0.992 | locus YDR150W, strain NUM1, stronger effect = lower value 0.981 | locus YDR159W, strain sac3, stronger effect = lower value 1.01 | locus YDR162C, strain NBP2, stronger effect = lower value 0.937 | locus YDR195W, strain ref2 0.988 | locus YDR297W, strain sur2, stronger effect = lower value 0.997 | locus YDR318W, strain mcm21, stronger effect = lower value 1.04 | locus YDR334W, strain swr1, stronger effect = lower value 0.961 | locus YDR335W, strain msn5, stronger effect = lower value 1 | locus YDR388W, stronger effect = lower value 1.01 | locus YDR392W, strain spt3, stronger effect = lower value 0.972 | locus YDR502C, strain sam2, stronger effect = lower value 0.987 | locus YEL003W, strain gim4, stronger effect = lower value 0.989 | locus YEL037C, strain rad23, stronger effect = lower value 0.986 | locus YEL061C, strain CIN8 (second series), stronger effect = lower value 0.984 | locus YEL061C, strain CIN8, stronger effect = lower value 0.984 | locus YER015W, strain faa2, stronger effect = lower value 1 | locus YER016W, strain bim1, stronger effect = lower value 1.01 | locus YER110C, stronger effect = lower value 0.999 | locus YER111C, strain swi4, stronger effect = lower value 0.999 | locus YER155C, strain BEM2 (second series), stronger effect = lower value 1.01 | locus YER155C, strain BEM2, stronger effect = lower value 0.987 | locus YER167W, strain BCK2, stronger effect = lower value 1.01 | locus YFR010W, strain ubp6, stronger effect = lower value 0.983 | locus YGL078C, strain dbp3, stronger effect = lower value 0.985 | locus YGL086W, strain mad1, stronger effect = lower value 1.02 | locus YGL167C, strain pmr1, stronger effect = lower value 1.01 | locus YGL173C, strain kem1, stronger effect = lower value 1 | locus YGL227W, strain vid30, stronger effect = lower value 0.998 | locus YGL240W, strain doc1, stronger effect = lower value 1.03 | locus YGL248W, strain PDE1, stronger effect = lower value 0.976 | locus YGL253W, strain hxk2, stronger effect = lower value 0.999 | locus YGR078C, strain PAC10, stronger effect = lower value 0.97 | locus YGR135W, strain pre9, stronger effect = lower value 0.988 | locus YGR229C, strain SMI1, stronger effect = lower value 0.996 | locus YGR252W, strain gcn5, stronger effect = lower value 1.09 | locus YHR013C, strain ard1, stronger effect = lower value 1.02 | locus YHR027C, strain rpn1, stronger effect = lower value 0.99 | locus YHR030C, strain SLT2, stronger effect = lower value 0.997 and 1.06 | locus YHR079C, strain IRE1 (second series), stronger effect = lower value 1 | locus YHR079C, strain IRE1, stronger effect = lower value 1.07 | locus YHR094C, strain hxt1, stronger effect = lower value 0.998 | locus YHR129C, strain ARP1, stronger effect = lower value 0.986 | locus YHR142W, strain chs7, stronger effect = lower value 0.954 | locus YHR200W, strain rpn10, stronger effect = lower value 0.996 | locus YIL066C, strain RNR3, stronger effect = lower value 0.981 | locus YIL073C, strain SPO22, stronger effect = lower value 1.1 | locus YIL125W, strain kgd1, stronger effect = lower value 0.997 | locus YIR030C, strain dcg1, stronger effect = lower value 0.988 | locus YJL092W, strain hpr5, stronger effect = lower value 0.979 | locus YJL095W, strain BCK1 (second series), stronger effect = lower value 1 | locus YJL095W, strain BCK1, stronger effect = lower value 0.979 and 1.08 | locus YJL115W, strain asf1, stronger effect = lower value 0.988 | locus YJL129C, strain trk1, stronger effect = lower value 0.98 | locus YJL134W, strain LCB3, stronger effect = lower value 0.983 | locus YJL154C, strain vps35, stronger effect = lower value 0.975 | locus YJL164C, strain tpk1, stronger effect = lower value 1 | locus YJL166W, strain qcr8, stronger effect = lower value 1.01 | locus YJL168C, strain set2, stronger effect = lower value 0.992 | locus YJL187C, strain SWE1 (second series), stronger effect = lower value 0.96 | locus YJL187C, strain SWE1, stronger effect = lower value 1 | locus YJR043C, strain POL32, stronger effect = lower value 1.04 | locus YJR066W, strain TOR1, stronger effect = lower value 0.992
